Test results: PubChem BioAssay (NCI)
The panel holds about 83,000 compounds, 20% with a hit somewhere; the sample as a whole holds those more often.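 The endpoint reported here, percent growth, reads 100 for growth as untreated, 0 for no net growth and -100 for all cells dead.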 The source made the active and inactive calls. The calls were made as follows: active = growth percent below 10; inactive = the rest.

Columns and labels:
Assay in all cases: NCI-60 one-dose screen, 48 h (100 = growth as untreated, 0 = no growth, -100 = all killed)
Details in all cases: 10 µM unless noted
HCT-15 colon = tested on: HCT-15 colon
HT29 colon = tested on: HT29 colon
SNB-75 CNS = tested on: SNB-75 CNS
SNB-19 CNS = tested on: SNB-19 CNS
U251 CNS = tested on: U251 CNS
SK-MEL-5 melanoma = tested on: SK-MEL-5 melanoma
UACC-62 melanoma = tested on: UACC-62 melanoma
LOX IMVI melanoma = tested on: LOX IMVI melanoma
SK-MEL-28 melanoma = tested on: SK-MEL-28 melanoma
SK-MEL-2 melanoma = tested on: SK-MEL-2 melanoma
EKVX NSCLC = tested on: EKVX NSCLC
SN12C renal = tested on: SN12C renal
UO-31 renal = tested on: UO-31 renal
TK-10 renal = tested on: TK-10 renal
ACHN renal = tested on: ACHN renal
CAKI-1 renal = tested on: CAKI-1 renal
CCRF-CEM leukemia = tested on: CCRF-CEM leukemia
MOLT-4 leukemia = tested on: MOLT-4 leukemia
A498 renal = tested on: A498 renal

Measured: growth

O=[N+]([O-])c1ccccc1/C=N\NC(=S)N/N=C/c1ccccc1[N+](=O)[O-]
inactive: HCT-15 colon 35.8% | HT29 colon 21.5% | SNB-75 CNS 72.4% | SNB-19 CNS 69% | U251 CNS 62.7% | SK-MEL-5 melanoma 59.1% | UACC-62 melanoma 55.5% | LOX IMVI melanoma 43.4% | SK-MEL-28 melanoma 78.2% | SK-MEL-2 melanoma 56.6% | EKVX NSCLC 70.5% | SN12C renal 86.3% | UO-31 renal 27.4% | TK-10 renal 46.8% | ACHN renal 78.8% | CAKI-1 renal 42.2% | CCRF-CEM leukemia 82.7% | MOLT-4 leukemia 37.8%

Cc1cc2nc3[nH]c4ccccc4c3nc2cc1C
inactive: HCT-15 colon 80.3% | HT29 colon 95.1% | SNB-75 CNS 51.2% | SNB-19 CNS 89.7% | U251 CNS 58.1% | SK-MEL-5 melanoma 88.9% | UACC-62 melanoma 90.3% | LOX IMVI melanoma 64.1% | SK-MEL-28 melanoma 90% | SK-MEL-2 melanoma 104% | EKVX NSCLC 79.3% | SN12C renal 83.4% | UO-31 renal 68.4% | TK-10 renal 107% | ACHN renal 91.9% | A498 renal 121% | CCRF-CEM leukemia 76.2% | MOLT-4 leukemia 89.7%

CC(O)CN(CC(C)O)c1ccc2c(c1)Cc1cc([N+](=O)[O-])ccc1-2 (stereo not given)
inactive: HCT-15 colon 83.5% | HT29 colon 103% | SNB-75 CNS 87.5% | SNB-19 CNS 98.9% | U251 CNS 102% | SK-MEL-5 melanoma 103% | UACC-62 melanoma 95.7% | LOX IMVI melanoma 96.2% | SK-MEL-28 melanoma 109% | SK-MEL-2 melanoma 95.9% | EKVX NSCLC 74.8% | SN12C renal 99.6% | UO-31 renal 63.2% | TK-10 renal 97.3% | ACHN renal 93% | CAKI-1 renal 84.6% | CCRF-CEM leukemia 106% | MOLT-4 leukemia 69.8%

CN1CCN=C1c1ccc(NC(=O)c2ccc(C(=O)Nc3ccc(C4=NCCN4C)cc3)cc2)cc1
inactive: HCT-15 colon 108% | HT29 colon 98.8% | SNB-75 CNS 91.2% | SNB-19 CNS 92% | U251 CNS 93.6% | SK-MEL-5 melanoma 84.7% | UACC-62 melanoma 91.8% | LOX IMVI melanoma 94.2% | SK-MEL-28 melanoma 110% | SK-MEL-2 melanoma 121% | EKVX NSCLC 89.1% | SN12C renal 98.1% | UO-31 renal 82.3% | TK-10 renal 90.4% | ACHN renal 99.3% | A498 renal 117% | CCRF-CEM leukemia 110% | MOLT-4 leukemia 100%

COc1ccc(-n2nc(C)c3c(Nc4ccc(NC(=O)Nc5cc(C(F)(F)F)ccc5F)cc4)ncnc32)cc1
active: HCT-15 colon 8.66% | HT29 colon 1.92% | LOX IMVI melanoma -90.5% | CAKI-1 renal 4.88%
inactive: SNB-75 CNS 25.8% | SNB-19 CNS 34.8% | U251 CNS 12.9% | SK-MEL-5 melanoma 46% | UACC-62 melanoma 19.6% | SK-MEL-28 melanoma 48.6% | SK-MEL-2 melanoma 25% | EKVX NSCLC 24.1% | SN12C renal 44.9% | UO-31 renal 16% | TK-10 renal 47.5% | ACHN renal 25.3% | A498 renal 56.5% | CCRF-CEM leukemia 38.4% | MOLT-4 leukemia 39.3%

Cc1cc(C)nc(SC2=C(Nc3ccc(O)cc3)C(=O)N(Cc3ccccc3)C2=O)n1
inactive: HCT-15 colon 89.5% [40 µM] | HT29 colon 119% [40 µM] | SNB-75 CNS 89.8% [40 µM] | SNB-19 CNS 85.1% [40 µM] | U251 CNS 91.9% [40 µM] | SK-MEL-5 melanoma 82.4% [40 µM] | UACC-62 melanoma 68.4% [40 µM] | LOX IMVI melanoma 82.8% [40 µM] | SK-MEL-28 melanoma 112% [40 µM] | SK-MEL-2 melanoma 96.1% [40 µM] | EKVX NSCLC 77.4% [40 µM] | SN12C renal 94.3% [40 µM] | UO-31 renal 70.8% [40 µM] | TK-10 renal 110% [40 µM] | ACHN renal 93.4% [40 µM] | CAKI-1 renal 64.4% [40 µM] | A498 renal 112% [40 µM] | MOLT-4 leukemia 58% [40 µM]

CC(=O)Nc1ccc(-n2c(O)c(/C=N/NC(=O)Cc3ccccc3Nc3c(Cl)cccc3Cl)sc2=S)cc1
inactive: HCT-15 colon 103% | HT29 colon 104% | SNB-75 CNS 89.6% | SNB-19 CNS 96.4% | U251 CNS 90.4% | SK-MEL-5 melanoma 96.2% | UACC-62 melanoma 95.4% | LOX IMVI melanoma 84.2% | SK-MEL-28 melanoma 111% | SK-MEL-2 melanoma 113% | EKVX NSCLC 100% | SN12C renal 104% | UO-31 renal 84.1% | TK-10 renal 112% | ACHN renal 99.1% | CAKI-1 renal 84.9% | A498 renal 97.1% | CCRF-CEM leukemia 96.7% | MOLT-4 leukemia 94.2%

O=C1OCC2=C1C(c1ccncc1)c1cc3c(cc1N2CCO)OCO3 (stereo not given)
inactive: HCT-15 colon 103% | HT29 colon 106% | SNB-75 CNS 95.7% | SNB-19 CNS 100% | U251 CNS 96.7% | SK-MEL-5 melanoma 98.6% | UACC-62 melanoma 94.9% | LOX IMVI melanoma 99.9% | SK-MEL-28 melanoma 102% | SK-MEL-2 melanoma 107% | EKVX NSCLC 101% | SN12C renal 100% | UO-31 renal 94.7% | TK-10 renal 101% | ACHN renal 105% | CAKI-1 renal 99.3% | A498 renal 90% | CCRF-CEM leukemia 94% | MOLT-4 leukemia 107%

CCCCC(=O)OCC1OC(n2cnc3c(=S)nc[nH]c32)C(OC(=O)CCCC)C1OC(=O)CCCC (stereo not given)
inactive: HCT-15 colon 33.1% | HT29 colon 27% | SNB-75 CNS 51% | SNB-19 CNS 64.2% | U251 CNS 70.1% | SK-MEL-5 melanoma 23.3% | LOX IMVI melanoma 12.1% | SK-MEL-28 melanoma 85.7% | SK-MEL-2 melanoma 46.2% | EKVX NSCLC 31.3% | SN12C renal 27.4% | UO-31 renal 35% | TK-10 renal 14.9% | ACHN renal 17.2% | A498 renal 24.8% | CCRF-CEM leukemia 28.4% | MOLT-4 leukemia 15.3%
active: UACC-62 melanoma 7.37%

CC(=O)OCCC/C(=C/c1cc2ccccc2c2ccccc12)[N+](=O)[O-]
active: HCT-15 colon -81.8% | HT29 colon -44.7% | SNB-75 CNS -93.6% | SNB-19 CNS -91.1% | U251 CNS -95.4% | SK-MEL-5 melanoma -100% | UACC-62 melanoma -90.2% | LOX IMVI melanoma -70.6% | SK-MEL-28 melanoma -99.5% | SK-MEL-2 melanoma -80.8% | EKVX NSCLC -31.7% | SN12C renal -88.9% | UO-31 renal -97% | TK-10 renal -72.2% | ACHN renal -91.7% | A498 renal -80.1% | CCRF-CEM leukemia -36.1% | MOLT-4 leukemia -28.7%

O=C1c2cccc3cccc(c23)C(=O)N1CCCCN1CCN(CCCCOc2ccc(-c3nc4ccc(N5CCOCC5)cc4[nH]3)cc2)CC1
inactive: HCT-15 colon 87.8% | HT29 colon 83.3% | SNB-75 CNS 84.8% | SNB-19 CNS 89.4% | U251 CNS 74.6% | SK-MEL-5 melanoma 89.2% | UACC-62 melanoma 92.8% | LOX IMVI melanoma 93.7% | SK-MEL-28 melanoma 81.5% | SK-MEL-2 melanoma 90.4% | EKVX NSCLC 91.7% | SN12C renal 94.7% | UO-31 renal 32.8% | TK-10 renal 114% | ACHN renal 104% | CAKI-1 renal 79.8% | A498 renal 111% | CCRF-CEM leukemia 30.8% | MOLT-4 leukemia 52.3%

COc1cc(/C=C/C(=O)c2cccnc2Nc2ccc(F)cc2)cc(OC)c1OC
active: LOX IMVI melanoma 8.97% | CCRF-CEM leukemia -10.6% | MOLT-4 leukemia 5.4%
inactive: HCT-15 colon 22.2% | HT29 colon 12.5% | SNB-75 CNS 22.4% | SNB-19 CNS 61.6% | U251 CNS 24.1% | SK-MEL-5 melanoma 53.7% | UACC-62 melanoma 49.9% | SK-MEL-28 melanoma 72.1% | SK-MEL-2 melanoma 27.5% | EKVX NSCLC 69.5% | SN12C renal 16.2% | UO-31 renal 75.6% | TK-10 renal 77.8% | ACHN renal 45.7% | CAKI-1 renal 51.6%

Cn1cc(-c2nonc2-c2cn(C)c3ccc(F)cc23)c2ccccc21
inactive: HCT-15 colon 18.8% | SNB-19 CNS 31.6% | U251 CNS 23.5% | SK-MEL-5 melanoma 24.1% | UACC-62 melanoma 30.4% | LOX IMVI melanoma 34.8% | SK-MEL-28 melanoma 63.3% | SK-MEL-2 melanoma 30.6% | EKVX NSCLC 47.6% | SN12C renal 33.8% | UO-31 renal 26.9% | TK-10 renal 60.6% | ACHN renal 38.7% | CAKI-1 renal 26.2% | CCRF-CEM leukemia 14.9% | MOLT-4 leukemia 15.9%
active: HT29 colon 6.32% | SNB-75 CNS -17.9% | A498 renal -2.88%

C#CCOc1ccc2ncnc(Nc3cccc(CNC(=O)CCl)c3)c2c1
inactive: HCT-15 colon 45.2% [8.25 µM] | HT29 colon 35% [8.25 µM] | SNB-75 CNS 15.5% [8.25 µM] | SNB-19 CNS 60.7% [8.25 µM] | U251 CNS 10.1% [8.25 µM] | SK-MEL-5 melanoma 14.5% [8.25 µM] | UACC-62 melanoma 40.3% [8.25 µM] | LOX IMVI melanoma 53.9% [8.25 µM] | SK-MEL-28 melanoma 69% [8.25 µM] | SK-MEL-2 melanoma 49.6% [8.25 µM] | EKVX NSCLC 58.7% [8.25 µM] | SN12C renal 30.3% [8.25 µM] | UO-31 renal 39.8% [8.25 µM] | TK-10 renal 38% [8.25 µM] | ACHN renal 37.8% [8.25 µM] | CAKI-1 renal 39.6% [8.25 µM] | CCRF-CEM leukemia 14.4% [8.25 µM] | MOLT-4 leukemia 15.1% [8.25 µM]
active: A498 renal -1.38% [8.25 µM]

COc1ccc(C(=O)COc2ccc(/C=C3\COc4ccc(OC)cc4C3=O)cc2)cc1
active: CCRF-CEM leukemia 7.46%
inactive: HCT-15 colon 77.5% | HT29 colon 93% | SNB-75 CNS 91.7% | SNB-19 CNS 101% | U251 CNS 84.3% | SK-MEL-5 melanoma 74.2% | UACC-62 melanoma 85.1% | LOX IMVI melanoma 80.7% | SK-MEL-28 melanoma 94.5% | SK-MEL-2 melanoma 68.1% | EKVX NSCLC 103% | SN12C renal 100% | UO-31 renal 85.8% | TK-10 renal 105% | ACHN renal 99.8% | CAKI-1 renal 99.1% | A498 renal 100% | MOLT-4 leukemia 55.5%

CN(C)S(=O)(=O)c1cccc(-c2nc3sc4c(c3c(=O)[nH]2)CCCC4)c1
inactive: HCT-15 colon 115% | HT29 colon 19.5% | SNB-19 CNS 53.5% | SK-MEL-5 melanoma 77.3% | UACC-62 melanoma 71.1% | LOX IMVI melanoma 174% | SK-MEL-28 melanoma 82.2% | SK-MEL-2 melanoma 36.9% | EKVX NSCLC 56.1% | SN12C renal 28.3% | UO-31 renal 29.6% | ACHN renal 96.5% | CAKI-1 renal 65.5% | MOLT-4 leukemia 56.9%
active: SNB-75 CNS -12.3% | U251 CNS 1.85% | TK-10 renal -20.5% | A498 renal -29.8%
